# Measurements taken from the supplement of paper PMC6555819.
# How the values were obtained:
# Assay in all cases: PBM binding z-score (relative to random genomic background probes); higher = stronger binding; sequences stand for … in GC…GCGATTGACAGCGTAGAATGAAGG
# [1] = test system: FXR:RXRa (NR concentration 270 nM, RXRa partner concentration 90 nM)
# Outline: (§1)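 Each nuclear receptor dimer, without ligand, was incubated for 1 h on custom Agilent 4×180K protein-binding microarrays. Binding was detected with antibodies against each partner (one per run), and scanned fluorescence was regression-normalized. The binding z-scores are referenced to random human genomic background probes.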
# [2] = test system: LXRa:RXRa (NR concentration 270 nM, RXRa partner concentration 90 nM)
# Outline: as §1
# [3] = test system: LXRa homodimer (NR concentration 270 nM)
# Outline: as §1
# [4] = test system: LXRb:RXRa (NR concentration 270 nM, RXRa partner concentration 90 nM)
# Outline: as §1
# [5] = test system: LXRb homodimer (NR concentration 270 nM)
# Outline: as §1
# [6] = test system: PPARa:RXRa (NR concentration 270 nM, RXRa partner concentration 90 nM)
# Outline: as §1
# [7] = test system: PPARg:RXRa (NR concentration 180 nM, RXRa partner concentration 90 nM)
# Outline: as §1
# [8] = test system: PPARg:RXRa 270nM:90nM, anti-RXR (NR concentration 270 nM, RXRa partner concentration 90 nM)
# Outline: as §1
# [9] = test system: PPARg:RXRa 30nM:10nM, anti-RXR (NR concentration 30 nM, RXRa partner concentration 10 nM)
# Outline: as §1
# [10] = test system: PPARg:RXRa 90nM:30nM, anti-RXR (NR concentration 90 nM, RXRa partner concentration 30 nM)
# Outline: as §1
# [11] = test system: PPARg:RXRa DBDmut IVT, anti-RXR (DBD mutation: RXRa K156A/R161A, NR concentration 270 nM, RXRa partner concentration 90 nM)
# Outline: as §1
# [12] = test system: PPARg:RXRa IVT, anti-PPARg (NR concentration 270 nM, RXRa partner concentration 90 nM)
# Outline: as §1
# [13] = test system: PPARg DBDmut:RXRa IVT, anti-PPARg (DBD mutation: PPARg1 K132A/R137A, NR concentration 270 nM, RXRa partner concentration 90 nM)
# Outline: as §1
# [14] = test system: PPARg DBDmut IVT, anti-PPARg (DBD mutation: PPARg1 K132A/R137A, NR concentration 270 nM)
# Outline: as §1
# [15] = test system: PPARg homodimer (NR concentration 180 nM)
# Outline: as §1
# [16] = test system: PXR:RXRa (NR concentration 270 nM, RXRa partner concentration 90 nM)
# Outline: as §1
# [17] = test system: PXR homodimer (NR concentration 270 nM)
# Outline: as §1
# [18] = test system: RARa:RXR (NR concentration 270 nM, RXRa partner concentration 90 nM)
# Outline: as §1
# [19] = test system: RARa homodimer (NR concentration 270 nM)
# Outline: as §1
# [20] = test system: RARb:RXRa (NR concentration 270 nM, RXRa partner concentration 90 nM)
# Outline: as §1
Sequence,PBM binding z-score [1],PBM binding z-score [2],PBM binding z-score [3],PBM binding z-score [4],PBM binding z-score [5],PBM binding z-score [6],PBM binding z-score [7],PBM binding z-score [8],PBM binding z-score [9],PBM binding z-score [10],PBM binding z-score [11],PBM binding z-score [12],PBM binding z-score [13],PBM binding z-score [14],PBM binding z-score [15],PBM binding z-score [16],PBM binding z-score [17],PBM binding z-score [18],PBM binding z-score [19],PBM binding z-score [20]
CCTAGTTGGTCAGGAGGTCTCACACCGGATATGA,0.237,0.219,0.125,-0.00774,-0.246,0.135,0.469,0.772,-0.0549,0.338,0.196,1.02,-0.277,0.59,1.25,-0.0259,0.521,0.0681,1.06,0.838
CCTTCTAGGTCATGGTCAGCTAATCTACAGTATG,3.87,2.77,0.676,2.12,0.355,4.37,5.63,5.39,2.57,4.28,7.22,6.72,1.58,1.21,2.24,1.7,0.327,2.63,1.36,4.08
CGAACTAGGTCATTGAGAGGACAGTGAATAGTAA,3.94,2.78,0.422,1.87,-0.333,4.37,7.29,5.99,3.89,5.45,7.95,7.8,1.23,0.676,2.27,2.36,0.174,3.08,-0.238,3.74
TCTTGTAGAGCAGCAGGTTAAGAAAGCTGGCCAA,-0.000312,-0.0132,-1.04,-0.257,-1.45,0.529,-0.553,1.04,1.29,1.01,1.09,0.666,-0.321,-1.03,-0.986,-0.26,-1.07,-0.139,-0.879,-0.156
CGTCCAAGGTCAATGCTAGGTCAGTGGAAGCATT,6.99,5.73,3.02,3.78,0.891,4.81,4.07,4.24,1.28,3.23,3.31,3.57,-0.546,-0.435,5.36,4.87,1.99,6.1,1.39,5.17
CGCACTAGGTCAGAACAGGACAGTGAAGGATGAT,1.58,1.02,-0.057,0.629,-0.258,2.67,4.7,4.2,1.63,3.24,7.11,7.1,0.649,0.931,1.4,1.07,0.443,1.39,0.474,3.02
CTCGAAAGGTGGGTTGAGGTGAGTATACGGATAA,0.825,0.397,0.00532,1.1,0.353,1.22,0.158,0.31,-0.0559,-0.00652,0.207,0.842,0.168,0.0199,0.652,1.01,0.754,1.22,0.749,0.866
CATTACGGGTCACTGACAGGTTATAGCATTTGGA,5.82,5.1,1.52,4.09,0.756,5.54,5.78,5.45,2.2,4.33,4.59,5.02,2.13,1.77,2.69,3.95,0.249,4.95,1.33,4.05
GCTGCTAGGTCAGGTTGGTCAGCCAACGGGTACG,1.12,0.345,-0.418,0.336,-0.341,1.36,0.298,1.1,-0.412,0.115,2.43,2.2,-1.3,-1.25,0.608,0.00259,-0.305,0.503,-0.0936,3.2
TGTCAAAGTTCAAAGGTAACGTATGTATCCACAC,7.33,6.48,4.88,4.63,1.63,5.67,8.6,7.61,5.63,7.23,0.0702,4.53,1.85,1.93,2.61,5.65,3.95,6.64,1.84,5.04
ATCGAAAGGTCGACGGTGAGTATACCCACCCGAA,4.38,3.44,0.131,2.47,0.548,4.12,2.45,3.09,1.17,2.63,-0.188,1.6,0.9,0.777,1.58,2.43,-0.256,3.22,0.352,3.8
GCAGACAGGTGAAACGCAGGTATCTCAGGGTGGC,-0.22,-0.184,-0.68,-0.253,-1.19,0.544,0.481,0.0316,-0.675,-0.473,0.78,0.498,-0.724,-0.85,-0.577,-0.328,-0.634,0.112,-0.595,0.463
CTCGAAAGGTCGTGCTCAGGTGAGTATCCCAAAC,4.79,3.79,0.264,3.34,0.35,4.61,2.17,3.89,0.803,2.2,0.866,1.8,0.243,-0.461,1.25,3.1,0.327,3.67,-0.0794,3.83
TCATATAGCTAAAAGGTGAAAGTCGGTGTGGTAA,0.855,1.02,0.0787,1.2,-0.577,2.26,0.863,2.94,3.25,3.08,2.08,0.996,0.333,0.116,0.824,0.793,0.353,1.37,0.703,1.5
TCTAGCGGGCCAGAGGGTCACTCAAGAGGTACGG,0.839,0.883,-0.748,1.08,-1.43,2.37,1.3,2.42,1.68,2.48,0.727,0.801,-0.857,-1.59,-0.0821,1.64,-0.599,2.17,-0.431,2.2
